Source: patent publication US20100081621, “Crystal structure of the catalytic domain of the viral restriction factor APOBEC3G” (published 2010)

Each sequence was assayed against APOBEC3G R313E/R320D (Homo sapiens, UniProt Q9HC16 Q9HC16:1-384, R313E,R320D) (assay: FP; 5 mM MgCl2, 37 C). Conditions: tags: Sf9, pAcG2T; label: internal fluorescein-dT; ssDNA; [15 (fluorescein-dT)].
Sequence of APOBEC3G R313E/R320D (Q9HC16 whole entry R313E/R320D, one chain of several): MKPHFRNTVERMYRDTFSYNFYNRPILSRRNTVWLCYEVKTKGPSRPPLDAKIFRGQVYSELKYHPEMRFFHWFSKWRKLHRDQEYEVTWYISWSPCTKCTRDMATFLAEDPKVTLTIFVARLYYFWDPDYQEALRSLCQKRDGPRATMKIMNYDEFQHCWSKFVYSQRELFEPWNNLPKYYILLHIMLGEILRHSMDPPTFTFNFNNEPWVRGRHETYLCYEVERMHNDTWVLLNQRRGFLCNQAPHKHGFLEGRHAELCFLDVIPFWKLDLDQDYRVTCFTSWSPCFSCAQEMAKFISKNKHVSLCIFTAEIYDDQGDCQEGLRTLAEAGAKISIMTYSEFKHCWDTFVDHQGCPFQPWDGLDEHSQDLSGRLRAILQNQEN
Protocol: Apo3G-DNA binding were monitored by changes in steady state fluorescence depolarization (rotational anisotropy). Reaction mixtures (70 μl), containing an F-labeled DNA ([…]) in buffer (50 mM HEPES, pH 7.3, 1 mM DTT and 5 mM MgCl₂) and varying concentration of 0 to 500 nM Apo3G, were incubated at 37° C. The sequence of the ssDNA is: tta gat gag tgt aa(FdT) gtg ata tat gtg tat. Rotational anisotropy was measured as described previously (Chelico et al., 2006). The fraction of DNA bound to protein was determined as described previously (Bertram et al., 2004).
With TTAGATGAGTGTAATGTGATATATGTGTAT the binding signal was 77 % of wt.
